# In the supplement of paper PMC7411054:
# Counter-ions that a name gives are not always drawn.
# System: WPMY1-GM130-SQSTM1
# Assay: phenotypically active (imaging signature differs from DMSO and reproducible) at any of 0.3-9 uM (binary (1 = active, 0 = inactive)); higher = active
# Settings: treatment time: 24 h
# How it was run: (§1)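 Two criteria together defined phenotypic activity: deviation and reproducibility. Deviation meant ≥3 of 4 wells beyond the 95th percentile of Euclidean distances in solvent control wells, and reproducibility meant a median replicate Pearson correlation above the 95th percentile of non-replicates. Wells had been treated for 24 h at 0.3, 1, 3 or 9 µM in fifteen gene-edited A549, HepG2 and WPMY1 reporter lines before live imaging.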
row,SMILES,phenotypically active
1,O=P(O)(O)C(O)(Cc1cccnc1)P(=O)(O)O [risedronate],0 (inactive)
2,O=C(CCc1ccc(O)cc1)c1c(O)cc(O)cc1O[C@@H]1O[C@H](CO)[C@@H](O)[C@H](O)[C@H]1O [Phloridzin],0 (inactive)
3,CC(C)NCCCC1(C(N)=O)c2ccccc2-c2ccccc21 [indecainide],0 (inactive)
4,COc1c2occc2cc2ccc(=O)oc12 [methoxsalen],0 (inactive)
5,CC(=O)N[C@@H](CC(=O)O)C(=O)N[C@@H](CCC(=O)O)C(=O)O [Spaglumic acid],0 (inactive)
6,OCC(CO)N[C@H]1C[C@](O)(CO)[C@@H](O)[C@H](O)[C@H]1O [Voglibose],0 (inactive)
7,CCOc1ccccc1OCCN[C@H](C)Cc1ccc(OC)c(S(N)(=O)=O)c1 [tamsulosin],0 (inactive)
8,O=C1NC(=O)/C(=C\c2cccc(C(F)(F)F)c2)S1,0 (inactive)
9,NS(=O)(=O)c1cc(Cl)c(Cl)c(S(N)(=O)=O)c1 [diclofenamide],0 (inactive)
10,CN1CCN2c3ncccc3Cc3ccccc3C2C1 (stereo not drawn) [Mirtazapine],0 (inactive)
11,O=C1N(c2ccccc2)c2ccccc2C1(Cc1ccncc1)Cc1ccncc1 [linopirdine],0 (inactive)
12,C[C@H]1[C@H](C)CC[C@]2(C(=O)O)CC[C@]3(C)C(=CC[C@@H]4[C@@]5(C)CC[C@H](O)C(C)(C)[C@@H]5CC[C@]43C)[C@H]12 [Ursolic acid],0 (inactive)
13,CCOC(=O)[C@H](CCc1ccccc1)N[C@@H](C)C(=O)N1Cc2ccccc2C[C@H]1C(=O)O [quinapril],0 (inactive)
14,CC1(C)CCC(C)(C)c2cc(C3(c4ccc(C(=O)O)cc4)OCCO3)ccc21,0 (inactive)
15,CCCCCCCCCN1C[C@H](O)[C@@H](O)[C@H](O)[C@H]1CO [N-Nonyldeoxynojirimycin],0 (inactive)
16,CC(=O)O[C@H]1C[C@@H]2CC[C@@H]3[C@H](CC[C@@]4(C)[C@H]3C[C@H]([N+]3(C)CCCCC3)[C@@H]4OC(C)=O)[C@@]2(C)C[C@@H]1N1CCCCC1 [vecuronium],0 (inactive)
17,O=C(O)c1cc(/N=N/c2ccc(O)c(C(=O)O)c2)ccc1O [olsalazine],0 (inactive)
18,CCOC(=O)[C@H](CCc1ccccc1)N[C@H]1CCc2ccccc2N(CC(=O)O)C1=O [benazepril],0 (inactive)
19,O=C(c1ccccc1)c1ccc2n1CCC2C(=O)O (stereo not drawn) [ketorolac],0 (inactive)
20,CN1C(=O)CC[C@H]1c1cccnc1 [(-)-Cotinine],0 (inactive)

row,SMILES,phenotypically active
1,CN1C(=O)OC(C)(C)C1=O [trimethadione],0 (inactive)
2,CCC(=C(CC)c1ccc(O)cc1)c1ccc(O)cc1 (stereo in doubt) [diethylstilbestrol],0 (inactive)
3,CCOc1cc(CC(=O)N[C@@H](CC(C)C)c2ccccc2N2CCCCC2)ccc1C(=O)O [repaglinide],0 (inactive)
4,O=C(Cn1ccnc1[N+](=O)[O-])NCc1ccccc1 [benznidazole],0 (inactive)
5,CCCc1nn(C)c2c(=O)[nH]c(-c3cc(S(=O)(=O)N4CCN(C)CC4)ccc3OCC)nc12 [Sildenafil citrate],0 (inactive)
6,CCN(CC)CC(=O)Nc1c(C)cccc1C [lidocaine],0 (inactive)
7,COc1ccc([C@@H]2Sc3ccccc3N(CCN(C)C)C(=O)[C@@H]2OC(C)=O)cc1 [diltiazem],0 (inactive)
8,COc1ccc(CCN(C)CCCN2CCc3cc(OC)c(OC)cc3CC2=O)cc1OC [zatebradine],0 (inactive)
9,CC(C)NCC(O)c1ccc(O)c(O)c1 (stereo not drawn) [Isoproterenol hydrochloride],0 (inactive)
10,O=C(O)c1ccc(O)c2ncccc12,0 (inactive)
11,NCCCC[C@H](N[C@@H](CCc1ccccc1)C(=O)O)C(=O)N1CCC[C@H]1C(=O)O [lisinopril],0 (inactive)
12,C#C[C@]1(O)CC[C@H]2[C@@H]3CCc4cc(OC5CCCC5)ccc4[C@H]3CC[C@@]21C [quinestrol],0 (inactive)
13,O=C(NCc1ccccn1)Nc1nnc(-c2ccco2)o1,0 (inactive)
14,O=C1c2ccccc2C(Cc2ccncc2)(Cc2ccncc2)c2ccccc21,0 (inactive)
15,CCOC(=O)C(C)(C)Oc1ccc(Cl)cc1 [Clofibrate],0 (inactive)
16,CC(C)(Sc1ccc(CCN(CCCCC2CCCCC2)C(=O)NC2CCCCC2)cc1)C(=O)O,0 (inactive)
17,O=c1[nH]cnc2c1ncn2[C@H]1CC[C@@H](CO)O1 [Didanosine],0 (inactive)
18,CC(c1cc2ccccc2s1)N(O)C(N)=O (stereo not drawn) [zileuton],0 (inactive)
19,COc1ccc2[nH]c(S(=O)Cc3ncc(C)c(OC)c3C)nc2c1 (stereo not drawn) [omeprazole],0 (inactive)

# System: WPMY1-TP53BP1-CLTA
# Assay: as above
# Settings: treatment time: 24 h
# How it was run: as §1
row,SMILES,phenotypically active
1,O=P(O)(O)C(O)(Cc1cccnc1)P(=O)(O)O [risedronate],0 (inactive)
2,O=C(CCc1ccc(O)cc1)c1c(O)cc(O)cc1O[C@@H]1O[C@H](CO)[C@@H](O)[C@H](O)[C@H]1O [Phloridzin],0 (inactive)
3,CC(C)NCCCC1(C(N)=O)c2ccccc2-c2ccccc21 [indecainide],0 (inactive)
4,COc1c2occc2cc2ccc(=O)oc12 [methoxsalen],0 (inactive)
5,CC(=O)N[C@@H](CC(=O)O)C(=O)N[C@@H](CCC(=O)O)C(=O)O [Spaglumic acid],0 (inactive)
6,OCC(CO)N[C@H]1C[C@](O)(CO)[C@@H](O)[C@H](O)[C@H]1O [Voglibose],0 (inactive)
7,CCOc1ccccc1OCCN[C@H](C)Cc1ccc(OC)c(S(N)(=O)=O)c1 [tamsulosin],0 (inactive)
8,O=C1NC(=O)/C(=C\c2cccc(C(F)(F)F)c2)S1,0 (inactive)
9,NS(=O)(=O)c1cc(Cl)c(Cl)c(S(N)(=O)=O)c1 [diclofenamide],0 (inactive)
10,CN1CCN2c3ncccc3Cc3ccccc3C2C1 (stereo not drawn) [Mirtazapine],0 (inactive)
11,O=C1N(c2ccccc2)c2ccccc2C1(Cc1ccncc1)Cc1ccncc1 [linopirdine],0 (inactive)
12,C[C@H]1[C@H](C)CC[C@]2(C(=O)O)CC[C@]3(C)C(=CC[C@@H]4[C@@]5(C)CC[C@H](O)C(C)(C)[C@@H]5CC[C@]43C)[C@H]12 [Ursolic acid],0 (inactive)
13,CCOC(=O)[C@H](CCc1ccccc1)N[C@@H](C)C(=O)N1Cc2ccccc2C[C@H]1C(=O)O [quinapril],0 (inactive)
14,CC1(C)CCC(C)(C)c2cc(C3(c4ccc(C(=O)O)cc4)OCCO3)ccc21,0 (inactive)
15,CCCCCCCCCN1C[C@H](O)[C@@H](O)[C@H](O)[C@H]1CO [N-Nonyldeoxynojirimycin],0 (inactive)
16,CC(=O)O[C@H]1C[C@@H]2CC[C@@H]3[C@H](CC[C@@]4(C)[C@H]3C[C@H]([N+]3(C)CCCCC3)[C@@H]4OC(C)=O)[C@@]2(C)C[C@@H]1N1CCCCC1 [vecuronium],0 (inactive)
17,O=C(O)c1cc(/N=N/c2ccc(O)c(C(=O)O)c2)ccc1O [olsalazine],0 (inactive)
18,CCOC(=O)[C@H](CCc1ccccc1)N[C@H]1CCc2ccccc2N(CC(=O)O)C1=O [benazepril],0 (inactive)
19,O=C(c1ccccc1)c1ccc2n1CCC2C(=O)O (stereo not drawn) [ketorolac],0 (inactive)
20,CN1C(=O)CC[C@H]1c1cccnc1 [(-)-Cotinine],0 (inactive)

row,SMILES,phenotypically active
1,CN1C(=O)OC(C)(C)C1=O [trimethadione],0 (inactive)
2,CCC(=C(CC)c1ccc(O)cc1)c1ccc(O)cc1 (stereo in doubt) [diethylstilbestrol],0 (inactive)
3,CCOc1cc(CC(=O)N[C@@H](CC(C)C)c2ccccc2N2CCCCC2)ccc1C(=O)O [repaglinide],0 (inactive)
4,O=C(Cn1ccnc1[N+](=O)[O-])NCc1ccccc1 [benznidazole],0 (inactive)
5,CCCc1nn(C)c2c(=O)[nH]c(-c3cc(S(=O)(=O)N4CCN(C)CC4)ccc3OCC)nc12 [Sildenafil citrate],0 (inactive)
6,CCN(CC)CC(=O)Nc1c(C)cccc1C [lidocaine],0 (inactive)
7,COc1ccc([C@@H]2Sc3ccccc3N(CCN(C)C)C(=O)[C@@H]2OC(C)=O)cc1 [diltiazem],0 (inactive)
8,COc1ccc(CCN(C)CCCN2CCc3cc(OC)c(OC)cc3CC2=O)cc1OC [zatebradine],0 (inactive)
9,CC(C)NCC(O)c1ccc(O)c(O)c1 (stereo not drawn) [Isoproterenol hydrochloride],0 (inactive)
10,O=C(O)c1ccc(O)c2ncccc12,0 (inactive)
11,NCCCC[C@H](N[C@@H](CCc1ccccc1)C(=O)O)C(=O)N1CCC[C@H]1C(=O)O [lisinopril],0 (inactive)
12,C#C[C@]1(O)CC[C@H]2[C@@H]3CCc4cc(OC5CCCC5)ccc4[C@H]3CC[C@@]21C [quinestrol],0 (inactive)
13,O=C(NCc1ccccn1)Nc1nnc(-c2ccco2)o1,0 (inactive)
14,O=C1c2ccccc2C(Cc2ccncc2)(Cc2ccncc2)c2ccccc21,0 (inactive)
15,CCOC(=O)C(C)(C)Oc1ccc(Cl)cc1 [Clofibrate],0 (inactive)
16,CC(C)(Sc1ccc(CCN(CCCCC2CCCCC2)C(=O)NC2CCCCC2)cc1)C(=O)O,0 (inactive)
17,O=c1[nH]cnc2c1ncn2[C@H]1CC[C@@H](CO)O1 [Didanosine],0 (inactive)
18,CC(c1cc2ccccc2s1)N(O)C(N)=O (stereo not drawn) [zileuton],0 (inactive)
19,COc1ccc2[nH]c(S(=O)Cc3ncc(C)c(OC)c3C)nc2c1 (stereo not drawn) [omeprazole],0 (inactive)
